{
  "source": "ChEMBL document CHEMBL1156829",
  "note": "In all, about 5,400 compounds were measured (“IFI”: median about 2, highest 2% from about 22 on). This excerpt belongs to a sample that is enriched for the highest values.",
  "data": [
    {"test": "NOVARTIS: Inhibition Frequency Index (IFI) - the number of HTS assays where a compound showed > 50% inhibition/induction, expressed as a percentage of the number of assays in which the compound was tested.", "format": "functional", "units": {"IFI": "%"}, "values": [
      {"smiles": "O=C1c2ccccc2C(=O)c2c1ccc1nonc21", "IFI": 30.8},
      {"smiles": "Cc1ccc(Nc2nc3c(N)nnc(N)c3nc2Nc2ccc(C)cc2)cc1", "IFI": 2.98},
      {"smiles": "Nc1ccc(-c2nc3cc(Oc4ccc5[nH]c(-c6ccc(N)cc6)nc5c4)ccc3[nH]2)cc1", "IFI": 15.4},
      {"smiles": "O=C(Nc1ccc(NC(=O)c2ccco2)cc1Cl)c1ccccc1", "IFI": 0},
      {"smiles": "COc1cc(C2C(C(=O)OCC(C)C)=C(C)NC3=C2C(=O)CC(c2ccccc2)C3)cc(Br)c1O", "note": "(configuration not stated)", "IFI": 4.65},
      {"smiles": "CCCCNC1=CC(=O)C(=O)c2ccccc21", "IFI": 15.4},
      {"smiles": "COc1ccccc1NC1=CC(=NS(=O)(=O)c2ccccc2)c2ccccc2C1=O", "IFI": 21.4},
      {"smiles": "Nc1ccc(-c2nc3cc(Cc4ccc5[nH]c(-c6ccc(N)cc6)nc5c4)ccc3[nH]2)cc1", "IFI": 10.3},
      {"smiles": "CCOC(=O)c1c(-c2ccc3c(c2)OCO3)[nH]c2cc(OC)ccc2c1=O", "IFI": 0},
      {"smiles": "CC1(C)C(=O)C2(CCCCC2)C(=O)OC1/C=C/c1ccccc1", "note": "(configuration not stated)", "IFI": 1.49},
      {"smiles": "CN[C@H]1C[C@@H]2O[C@](C)([C@H]1O)n1c3ccccc3c3c4c(c5c6ccccc6n2c5c31)C(=O)NC4", "IFI": 46.2},
      {"smiles": "COc1ccccc1NC1=CC(=NS(=O)(=O)c2cccs2)c2ccccc2C1=O", "IFI": 7.69},
      {"smiles": "O=C1C(Nc2ccc(O)cc2)=CC(=NS(=O)(=O)c2cccs2)c2ccccc21", "IFI": 23.1},
      {"smiles": "CC[n+]1c(C=CN(C)c2ccccc2)oc(-c2ccccc2)c1-c1ccccc1", "IFI": 22.7},
      {"smiles": "COc1ccc(CN2CCOc3ccc(C(C)(O)CN(C)C)cc3C2)cc1C", "note": "(configuration not stated)", "IFI": 0},
      {"smiles": "CN1c2ccccc2N(C)C1c1ccc2c(c1)OCO2", "IFI": 0.621},
      {"smiles": "O=S(=O)(Nc1cc(Sc2nc[nH]n2)c(O)c2ccccc12)c1ccc(F)cc1", "IFI": 23.1},
      {"smiles": "CC[n+]1c(/C=C2\\Sc3ccc(C)cc3N2CCO)ccc2ccccc21", "IFI": 15.4},
      {"smiles": "c1cc2cc(CN3CCc4nc(N5CCCCC5)sc4C3)ccc2[nH]1", "IFI": 4.17},
      {"smiles": "Cc1ccc(S(=O)(=O)NC(Cc2ccccc2)C(=O)N2CCC(C3CCN(C(=O)c4ccc([N+](=O)[O-])o4)CC3)CC2)cc1", "note": "(configuration not stated)", "IFI": 7.69},
      {"smiles": "Cc1oc2c(c1C(=O)NC1CCS(=O)(=O)C1)C(=O)c1ccccc1C2=O", "note": "(configuration not stated)", "IFI": 29.7},
      {"smiles": "Brc1ccc(C=Nc2ccc(-c3nc4cc(-c5ccc6[nH]c(-c7ccc(N=Cc8ccc(Br)cc8)cc7)nc6c5)ccc4[nH]3)cc2)cc1", "IFI": 23.1},
      {"smiles": "COc1ccc(-c2c[n+](CC(=O)c3ccc(Cl)cc3)c3n2CCC3)cc1", "IFI": 5},
      {"smiles": "Cc1nc([P+](c2ccccc2)(c2ccccc2)c2ccccc2)c(N2CCCCC2)o1", "IFI": 9.09},
      {"smiles": "COc1cc2nc(NCC3CCCO3)n3nc(-c4ccccc4)nc3c2cc1OC", "note": "(configuration not stated)", "IFI": 2.27},
      {"smiles": "CC1=C(C(=O)Nc2ccccn2)C(c2ccc(O)cc2)n2ncnc2N1", "note": "(configuration not stated)", "IFI": 0},
      {"smiles": "CCSC1=CC(=O)c2ccccc2C1=O", "IFI": 24.3},
      {"smiles": "COCCOC(=O)C1=C(C)NC2=C(C(=O)CC(c3ccc(OC)c(OC)c3)C2)C1c1ccccc1Cl", "note": "(configuration not stated)", "IFI": 2.33},
      {"smiles": "Oc1ccccc1-c1nc2sc(-c3ccccc3O)nc2s1", "IFI": 11},
      {"smiles": "CN1CCc2c(sc3nc(SCc4ccc(F)cc4)n(-c4ccccc4)c(=O)c23)C1", "IFI": 2.5},
      {"smiles": "C[n+]1c2ccccc2nc2ccc(NCCc3cnc[nH]3)cc21", "IFI": 15.4},
      {"smiles": "Cc1oc2c(c1C(=O)NCc1cccnc1)C(=O)c1ccccc1C2=O", "IFI": 17.5},
      {"smiles": "O=C(Nc1ccc(C2=NCCN2)cc1)c1ccc(-c2ccc(C(=O)Nc3ccc(C4=NCCN4)cc3)cc2)cc1", "IFI": 4.4},
      {"smiles": "CC[n+]1c(/C=C2\\Sc3ccccc3N2CCO)ccc2cc(C)ccc21", "IFI": 6.35},
      {"smiles": "c1cncc(-c2nc3cc(-c4ccc5[nH]c(-c6cccnc6)nc5c4)ccc3[nH]2)c1", "IFI": 5.56},
      {"smiles": "Cc1ccc(-c2cc(-c3cc(Cl)ccc3O)on2)cc1", "IFI": 0},
      {"smiles": "CCC(c1nc2ccccc2c(=O)n1-c1ccc(F)c(Cl)c1)N(CCc1ccccc1)C(=O)COc1ccccc1", "note": "(configuration not stated)", "IFI": 1.87},
      {"smiles": "CC1=C(C=CC(C)C=NNC(=O)c2ccncc2)C(C)(C)CCC1", "note": "(configuration not stated)", "IFI": 0},
      {"smiles": "Oc1c(C(Nc2ccccn2)c2cccc(Cl)c2Cl)ccc2cccnc12", "note": "(configuration not stated)", "IFI": 15.4},
      {"smiles": "N#C/C(=C\\c1ccc(Sc2ccccc2)o1)c1nc2ccccc2[nH]1", "IFI": 6.74},
      {"smiles": "C=CCSc1nc(N)c2c3c(sc2n1)CN(CCC)CC3", "IFI": 14},
      {"smiles": "CC(=O)Nc1cc(C(=O)Nc2ccc(C3=NCCN3)cc2)ccc1C(=O)Nc1ccc(C2=NCCN2)cc1", "IFI": 0},
      {"smiles": "CC[n+]1c(/C=C/N(C)c2ccccc2)n(-c2ccccc2)c2ccc(-c3nc4ccccc4s3)cc21", "IFI": 29.2},
      {"smiles": "O=C(NN=CC(Br)=Cc1ccccc1)c1ccc(F)cc1", "IFI": 0},
      {"smiles": "COc1cccc2cc(-c3nc(-c4ccccc4)cs3)c(=O)oc12", "IFI": 6.45},
      {"smiles": "O=c1cc[nH]c2cc(N3CCCCCC3)c(F)cc12", "IFI": 0},
      {"smiles": "C=CC[n+]1c(C=C2C=CN(C)C=C2)sc2ccccc21", "IFI": 15.4},
      {"smiles": "CCOc1ccccc1-n1c(SCC(=O)c2ccc(Cl)cc2)nc2[nH]ncc2c1=O", "IFI": 1.16},
      {"smiles": "CC1CNC2C(C)C3C(CC4C5CCC6CC(N)CCC6(C)C5CCC43C)OC2(O)C1", "note": "(configuration not stated)", "IFI": 5.26},
      {"smiles": "c1ccc(CSc2scnc2[P+](c2ccccc2)(c2ccccc2)c2ccccc2)cc1", "IFI": 27.8},
      {"smiles": "CCN1/C(=C/c2ccc3ccccc3[n+]2CC)Sc2cc(NC(C)=O)ccc21", "IFI": 8.33},
      {"smiles": "COc1ccc(-c2nc(CN3CCCCC3)ccc2O)cc1", "IFI": 0}
    ]}
  ]
}
